Reference: PubChem BioAssay AID1159580 (chemical genetic matrix, 2015)
Where “and” joins values, the source holds several entries; their conditions need not be identical. Equal entries are not always repeated. The whole screen tested about 5,500 compounds, of which about 2,000 (36%) were called active. Roughly 18% stayed inconclusive and do not appear here. Cut-off read from the data, not from the text of the source: active = normalized growth mostly below about 0.91 (no sharp cut-off); inconclusive = no clear call, values can overlap the other calls; inactive = mostly above about 0.92. This is one part of the list.

Assay: chemical genetic growth profiling, strain panel (AID 1159580);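 note: tested at 20 µM; growth read once vehicle control cultures reached saturation at 30 °C; 1 = growth at the plate median or of vehicle wells; lower values mean less growth of the strain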
Conditions: S. cerevisiae deletion strains, growth OD

Measured: normalized growth

C=C[C@@](C)(O)CCC1C(=C)C[C@H](OC(C)=O)C2C(C)(C)CCCC12C (stereo partly specified)
inactive: locus YAL013W, strain DEP1, hits give low values 1.01 | locus YAL021C, strain ccr4, hits give low values 1.03 | locus YAL026C, strain drs2, hits give low values 1.03 | locus YAL030W, strain snc1, hits give low values 1.04 | locus YBL061C, strain skt5, hits give low values 1.03 | locus YBR009C, strain hhf1, hits give low values 1 | locus YBR021W, strain FUR4, hits give low values 0.963 | locus YBR023C, strain chs3, hits give low values 1.02 | locus YBR171W, strain sec66, hits give low values 1.01 | locus YBR229C, strain ROT2, hits give low values 0.972 | locus YBR231C, strain swc5, hits give low values 1.05 | locus YBR279W, strain paf1, hits give low values 1.02 | locus YCL011C, strain gbp2, hits give low values 1.01 | locus YCL016C, strain dcc1, hits give low values 1.01 | locus YCL029C, strain bik1, hits give low values 0.981 | locus YCL061C, strain MRC1, hits give low values 1.01 | locus YCL069W, strain vba3, hits give low values 1.03 | locus YCR088W, strain abp1, hits give low values 1.04 | locus YDL005C, strain med2, hits give low values 1.04 | locus YDL035C, strain GPR1, hits give low values 0.961 | locus YDL040C, strain nat1, hits give low values 1.03 | locus YDL074C, strain BRE1, hits give low values 0.956 | locus YDL101C, strain DUN1, hits give low values 1.01 | locus YDL185W, strain tfp1, hits give low values 0.952 | locus YDL192W, strain arf1, hits give low values 0.976 | locus YDR001C, strain nth1, hits give low values 1.03 | locus YDR069C, strain doa4, hits give low values 1.07 | locus YDR101C, strain arx1, hits give low values 0.977 | locus YDR137W, strain rgp1, hits give low values 0.99 | locus YDR150W, strain NUM1, hits give low values 1.07 | locus YDR159W, strain sac3, hits give low values 1.02 | locus YDR162C, strain NBP2, hits give low values 0.965 | locus YDR195W, strain ref2 1.06 | locus YDR297W, strain sur2, hits give low values 1.05 | locus YDR318W, strain mcm21, hits give low values 1.01 | locus YDR334W, strain swr1, hits give low values 1.04 | locus YDR335W, strain msn5, hits give low values 1.03 | locus YDR388W, hits give low values 1 | locus YDR502C, strain sam2, hits give low values 1.03 | locus YEL003W, strain gim4, hits give low values 1.02 | locus YEL037C, strain rad23, hits give low values 1.02 | locus YEL061C, strain CIN8 (second series), hits give low values 1.03 | locus YER015W, strain faa2, hits give low values 1.02 | locus YER016W, strain bim1, hits give low values 1.03 | locus YER110C, hits give low values 0.978 | locus YER111C, strain swi4, hits give low values 1.02 | locus YER155C, strain BEM2 (second series), hits give low values 0.989 | locus YER155C, strain BEM2, hits give low values 0.999 | locus YER167W, strain BCK2, hits give low values 1.01 | locus YFR010W, strain ubp6, hits give low values 1.05 | locus YGL078C, strain dbp3, hits give low values 1.03 | locus YGL086W, strain mad1, hits give low values 1.02 | locus YGL167C, strain pmr1, hits give low values 1.01 | locus YGL173C, strain kem1, hits give low values 1.04 | locus YGL227W, strain vid30, hits give low values 1.03 | locus YGL240W, strain doc1, hits give low values 1.01 | locus YGL248W, strain PDE1, hits give low values 1.02 | locus YGL253W, strain hxk2, hits give low values 1.03 | locus YGR135W, strain pre9, hits give low values 1.08 | locus YGR252W, strain gcn5, hits give low values 1.09 | locus YHR013C, strain ard1, hits give low values 1.02 | locus YHR027C, strain rpn1, hits give low values 1.04 | locus YHR030C, strain SLT2, hits give low values 0.929 | locus YHR079C, strain IRE1 (second series), hits give low values 0.982 | locus YHR079C, strain IRE1, hits give low values 0.961 | locus YHR094C, strain hxt1, hits give low values 0.985 | locus YHR129C, strain ARP1, hits give low values 1 | locus YHR142W, strain chs7, hits give low values 1 | locus YHR200W, strain rpn10, hits give low values 1.01 | locus YIL066C, strain RNR3, hits give low values 0.965 | locus YIL073C, strain SPO22, hits give low values 0.984 | locus YIL125W, strain kgd1, hits give low values 0.976 | locus YIR030C, strain dcg1, hits give low values 0.995 | locus YJL092W, strain hpr5, hits give low values 1.03 | locus YJL095W, strain BCK1 (second series), hits give low values 1.03 | locus YJL095W, strain BCK1, hits give low values 1.06 and 0.951 | locus YJL115W, strain asf1, hits give low values 1.03 | locus YJL129C, strain trk1, hits give low values 0.995 | locus YJL134W, strain LCB3, hits give low values 1 | locus YJL154C, strain vps35, hits give low values 1.03 | locus YJL164C, strain tpk1, hits give low values 0.988 | locus YJL166W, strain qcr8, hits give low values 0.982 | locus YJL168C, strain set2, hits give low values 1 | locus YJL187C, strain SWE1 (second series), hits give low values 1.03 | locus YJL187C, strain SWE1, hits give low values 1.02 | locus YJR066W, strain TOR1, hits give low values 0.931 | locus YJR075W, strain HOC1, hits give low values 1.03 | locus YKL009W, strain mrt4, hits give low values 0.956 | locus YKL068W, hits give low values 0.975 | locus YKL085W, strain MDH1 (second series), hits give low values 0.977 | locus YKL085W, strain MDH1, hits give low values 0.977 | locus YKL160W, strain elf1, hits give low values 0.995 | locus YKR001C, strain vps1, hits give low values 0.993 | locus YKR026C, strain gcn3, hits give low values 1.03 | locus YKR091W, strain srl3, hits give low values 1.03 | locus YLL001W, strain dnm1, hits give low values 0.988 | locus YLL026W, hits give low values 1.03 | locus YLL041C, strain sdh2, hits give low values 1.02 | locus YLR027C, strain aat2, hits give low values 0.992 | locus YLR039C, strain RIC1, hits give low values 1.05 | locus YLR058C, strain SHM2, hits give low values 1 | locus YLR102C, strain apc9, hits give low values 0.995 | locus YLR113W, strain HOG1, hits give low values 0.902 | locus YLR221C, strain rsa3, hits give low values 1.03 | locus YLR258W, strain gsy2, hits give low values 1.03 | locus YLR262C, strain YPT6 (second series), hits give low values 0.978 | locus YLR268W, strain sec22, hits give low values 0.975 | locus YLR320W, strain mms22, hits give low values 1.03 | locus YLR330W, strain CHS5, hits give low values 1 | locus YLR342W, strain FKS1 (second series), hits give low values 1.04 | locus YLR342W, strain FKS1, hits give low values 1.03 | locus YLR357W, strain rsc2, hits give low values 1.01 | locus YLR370C, strain arc18, hits give low values 1.02 | locus YLR371W, strain rom2, hits give low values 1.02 | locus YLR384C, strain iki3, hits give low values 1.03 | locus YLR418C, strain cdc73, hits give low values 0.98 | locus YML016C, strain PPZ1, hits give low values 0.999 | locus YML032C, strain rad52, hits give low values 0.976 | locus YML120C, strain ndi1, hits give low values 0.984 | locus YML124C, strain tub3, hits give low values 1 | locus YMR058W, strain fet3, hits give low values 1.04 | locus YMR078C, strain ctf18, hits give low values 0.987 | locus YMR125W, strain sto1, hits give low values 1.05 | locus YMR129W, hits give low values 1.02 | locus YMR205C, strain PFK2, hits give low values 0.958 | locus YMR223W, strain ubp8, hits give low values 0.986 | locus YMR231W, strain pep5, hits give low values 1.04 | locus YMR307W, strain GAS1, hits give low values 0.912 | locus YNL067W, strain RPL9B, hits give low values 1.04 | locus YNL071W, strain lat1, hits give low values 0.928 | locus YNL153C, strain GIM3, hits give low values 1.02 | locus YNL183C, strain NPR1, hits give low values 0.918 | locus YNL209W, strain ssb2, hits give low values 1.03 | locus YNL233W, strain BNI4, hits give low values 1.02 | locus YNL248C, strain rpa49, hits give low values 1.03 | locus YNL250W, strain rad50, hits give low values 0.989 | locus YNL271C, strain bni1, hits give low values 1 | locus YNL298W, strain CLA4, hits give low values 1 | locus YNL307C, strain MCK1, hits give low values 0.996 | locus YNL322C, strain KRE1 (second series), hits give low values 0.984 | locus YNR049C, strain mso1, hits give low values 1.03 | locus YNR052C, strain pop2, hits give low values 1.02 | locus YOL006C, strain TOP1, hits give low values 1.02 | locus YOL012C, strain htz1 1.3 | locus YOL147C, strain pex11, hits give low values 1 | locus YOR001W, strain rrp6, hits give low values 1.02 | locus YOR061W, strain CKA2, hits give low values 0.971 | locus YOR069W, strain VPS5, hits give low values 1.01 | locus YOR070C, strain gyp1, hits give low values 1 | locus YOR080W, strain dia2, hits give low values 1.04 | locus YOR083W, strain WHI5, hits give low values 0.976 | locus YOR106W, strain vam3, hits give low values 0.986 | locus YOR136W, strain idh2, hits give low values 1.01 | locus YOR144C, strain elg1, hits give low values 0.995 | locus YOR184W, strain ser1, hits give low values 0.928 | locus YOR231W, strain MKK1, hits give low values 0.917 | locus YOR265W, strain rbl2, hits give low values 1.04 | locus YOR270C, strain vph1, hits give low values 0.963 | locus YOR290C, strain snf2, hits give low values 0.946 | locus YOR316C, strain cot1, hits give low values 0.997 | locus YPL051W, strain arl3, hits give low values 0.996 | locus YPL078C, strain atp4, hits give low values 0.976 | locus YPL106C, strain sse1, hits give low values 1.01 | locus YPL240C, strain hsp82, hits give low values 1.02 | locus YPL256C, strain CLN2, hits give low values 0.95 | locus YPR119W, strain clb2, hits give low values 1 | locus YPR141C, strain kar3, hits give low values 0.993 | locus YPR163C, strain tif3, hits give low values 1.01 | locus YPR167C, strain met16, hits give low values 0.996 | strain wtn01, hits give low values 0.958
active: locus YDR392W, strain spt3, hits give low values 0.562
